# The supplement of paper PMC3334620
# Over roughly 33,000 sequences, “E-score (-0.5 to 0.5)” has its median near -0.015; the highest 2% begin near 0.3. Only a selection was taken, and the highest values are over-represented in it overall.
# Target: T1, Abf1 (UniProt P14164)
# T1 sequence: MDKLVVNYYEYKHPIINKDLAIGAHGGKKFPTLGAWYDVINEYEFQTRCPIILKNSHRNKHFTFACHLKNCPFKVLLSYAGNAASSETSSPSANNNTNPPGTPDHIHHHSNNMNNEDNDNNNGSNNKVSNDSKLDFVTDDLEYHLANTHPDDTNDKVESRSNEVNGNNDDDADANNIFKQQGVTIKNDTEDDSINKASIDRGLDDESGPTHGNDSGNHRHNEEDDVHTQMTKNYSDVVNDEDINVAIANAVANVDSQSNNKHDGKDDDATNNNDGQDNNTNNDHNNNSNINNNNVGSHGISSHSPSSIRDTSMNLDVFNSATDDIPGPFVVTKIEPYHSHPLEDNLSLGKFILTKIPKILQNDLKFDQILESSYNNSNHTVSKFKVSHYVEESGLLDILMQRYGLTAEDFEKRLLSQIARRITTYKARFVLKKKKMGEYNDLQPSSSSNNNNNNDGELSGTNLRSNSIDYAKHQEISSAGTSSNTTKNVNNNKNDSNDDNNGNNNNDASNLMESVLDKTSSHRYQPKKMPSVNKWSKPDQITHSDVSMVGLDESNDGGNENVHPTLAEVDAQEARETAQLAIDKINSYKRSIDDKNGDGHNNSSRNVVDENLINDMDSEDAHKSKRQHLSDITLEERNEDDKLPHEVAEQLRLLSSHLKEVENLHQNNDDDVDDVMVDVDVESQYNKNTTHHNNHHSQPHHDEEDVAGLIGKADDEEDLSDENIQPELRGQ
# Assay: PBM E-score (8-mer binding enrichment) (E-score (-0.5 to 0.5)); higher = stronger / more preferred TF binding
# Conditions: protein concentration: 200 nM; construct: GST-full length
# Description: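 Universal 'all 10-mer' protein binding microarrays (Agilent AMADID 015681) probed with GST-tagged S. cerevisiae TFs (full-length or DBD) made by in vitro transcription/translation (PURExpress), about 100-200 nM. Bound TF was detected with fluorescent anti-GST. Each ungapped 8-mer (which stands for itself and its reverse complement) is scored by the PBM enrichment score (E-score), a modified Wilcoxon-Mann-Whitney statistic from -0.5 to +0.5, computed with the Universal PBM Analysis Suite. Scale: above 0.35 generally sequence-specific binding.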
row,Sequence,PBM E-score
1,ACCACTCG,0.187
2,CGCAAAAG,-0.0748
3,TAATACGA,0.337
4,GAGCCTAC,-0.171
5,AAATACGG,0.314
6,CAACAAAC,-0.112
7,AGATATCA,0.3
8,CCCGTACG,0.348
9,ATGTCAAG,-0.0386
10,AAGTCACA,0.125
11,GTAAGCAA,0.0905
12,CCGTAGAG,0.102
13,GATGATAA,0.36
14,CATGACAA,0.238
15,GCGACGAA,0.313
16,ACTGTATG,-0.184
17,AATACGGG,0.202
18,GGAGCCCC,-0.293
19,GATGACAC,0.337
20,CGATTGGC,-0.0866
21,GGTAGCTA,-0.16
22,AACCGGGG,-0.212
23,TCGTCGCA,0.322
24,ACCACCTA,-0.168
25,CTTAGTGA,0.305

row,Sequence,PBM E-score
1,CCGGGCCG,-0.129
2,ATACGCGG,-0.114
3,AGTATATG,0.0541
4,CGAAGTGA,0.272
5,ATCATGTA,0.208
6,CCTCACTA,0.159
7,CACTTTTC,0.192
8,ACGACTAG,0.0858
9,GAGATAAC,0.138
10,GATAGCCA,-0.0722
11,ACGTACGA,0.335
12,ATCATTCC,0.25
13,AGAGCGTC,0.0295
14,TAAATGCA,0.0499
15,TCTACGAA,0.301
16,CAACGACA,0.208
17,AAATGAAA,0.214
18,TCGCGGAA,0.0001
19,TAATATAA,0.196
20,CGTGACAA,0.375
21,AACGTGAA,0.057
22,AATTTATA,0.191
23,CGAATACG,0.189
24,ACCATTTA,0.0343
25,AGTGTAAA,-0.00367

row,Sequence,PBM E-score
1,AAGACGAA,0.223
2,AGATGATG,0.216
3,ACTTTCAA,0.159
4,AGGATTGG,-0.0614
5,GTTCACGA,0.3
6,TCCGTAGA,0.143
7,CCGACACC,-0.195
8,AGACTTCA,-0.0675
9,AATCACTC,0.224
10,ATATAAAA,0.185
11,ACCCCTAC,-0.271
12,AGAATGAG,-0.157
13,TGATTCAA,0.0649
14,CCGTGAAG,0.136
15,TGATAAAA,0.337
16,CTTGTGGA,-0.249
17,CATGATGG,-0.191
18,ACGATGCG,0.07
19,ATCCCCGC,-0.211
20,CTACGTAC,0.297
21,GGTACGAA,0.339
22,CTATGTCA,0.31
23,ACACGATA,0.295
24,CAAACGAC,0.198
25,ACTCTGAT,0.043

row,Sequence,PBM E-score
1,ATGTCATC,0.394
2,AATCTGCA,-0.185
3,GTGACTAA,0.327
4,CTATAATA,-0.0104
5,CGCACCAA,-0.0891
6,AGACGAAG,0.135
7,GTGACGGA,0.149
8,AATGCCAG,-0.155
9,GACGACAA,0.347
10,TGACCGAA,0.0507
11,ATCACGCC,0.253
12,AATGACCT,0.223
13,AAGGAACA,-0.0655
14,CTTTCGTC,0.191
15,CTTTATCC,-0.0621
16,TCACACAA,0.0163
17,GACACTTA,-0.0374
18,CGACGACC,0.243
19,AGCAGATG,-0.0843
20,AAGGGATA,0.0355
21,AGAGTGGC,-0.251
22,GAATATCC,0.0475
23,CCACGATC,0.335
24,AATAGTGG,0.0153
25,CTCGTGAC,0.344

row,Sequence,PBM E-score
1,AATGAGAT,0.148
2,TGATAACA,0.341
3,CTGTGAAC,0.0459
4,AGGCACGG,0.062
5,TCCGACCA,-0.143
6,AAATTCGC,0.0441
7,CCCTACGA,0.041
8,GATATACA,0.111
9,GGTACGGA,0.13
10,GAGAGTGA,0.324
11,AGATATCC,0.232
12,CACCCGCA,-0.205
13,GAACGCGC,0.0459
14,ACCTTTAC,-0.0849
15,ACCCCCGT,-0.0911
16,GACGTAGA,0.0745
17,AGCAGGTG,-0.0258
18,AGACAGTG,-0.0919
19,GGGTTTGA,0.121
20,ATGTACGA,0.444
21,CACCGTAA,0.101
22,AACGGCGA,0.327
23,GGGTGACC,0.188
24,ATGATGCG,0.104
25,CTCAGCCA,-0.0785

row,Sequence,PBM E-score
1,ACGGGCGA,-0.00147
2,ACGAAGAC,0.308
3,ATTTATCG,0.222
4,TAGACGGA,0.122
5,AAAGCTAG,-0.236
6,CGTCACGA,0.336
7,GCCCTCTA,-0.224
8,GCAAAAAC,0.0419
9,CGTTTATA,0.196
10,ATATCACG,0.401
11,AACGGCAT,0.226
12,ATATGATG,0.191
13,CGTACAAC,0.276
14,CCCGTGCA,0.0856
15,AAGCTAAC,0.0254
16,TCGTGTCA,0.326
17,ATCCGGGC,-0.197
18,AGTGATCG,0.239
19,AAATATGC,0.0361
20,TAGTATAA,0.269
21,CGCATTTC,-0.0669
22,AAGGATGC,-0.213
23,CACGTCAC,0.368
24,CATACGGA,0.295
25,ACGACGAC,0.292

row,Sequence,PBM E-score
1,CATCACGC,0.191
2,CATTTGAG,0.0534
3,CGATACCA,0.018
4,CCTGATCA,0.112
5,AAAATGGC,0.0419
6,AAAGAGAG,-0.214
7,GCTTTTTA,0.0686
8,CAATATTA,0.271
9,CTCTATAC,0.116
10,CGGACGAA,0.35
11,AGGGCGCC,-0.0691
12,ATGGGGTA,-0.00916
13,ACCTCACC,-0.0217
14,AATGTCAA,-0.00569
15,AACGTGAT,0.327
16,CGGTCAGC,-0.137
17,ACCGATAT,0.0499
18,ATCTACGC,0.0634
19,AACGTGAG,0.0297
20,CCGATCCG,-0.0938
21,AACACTAG,0.151
22,AAGATAAA,0.132
